# Measurements reported in ChEMBL document CHEMBL3988442, “University of Dundee, Small-Polar-MMV Screening Library” (2021).
# Screen size: about 48,000 compounds; about 13,000 (27%) showed an effect of 50% or more. This is one part of the list.
# System: Wolbachia pipientis
# Assay: Anti-Wolbachia Cell-Based Screen
# Type: functional
# Design: scale not given: in the data most compounds retested in dose-response had high values
# Details: 5 µM
row,SMILES,Percent Effect [%]
1,CNc1nc(C)cc(NC2CCCN(C3Cc4ccccc4C3)C2)n1 (stereo not drawn),43.21
2,Cc1noc(C)c1CNC(=O)c1cn(CCC2CCCCN2)nn1 (stereo not drawn),-0.3777
3,COCCN1C(=O)CC[C@]12CC[C@@H](NCc1ccc(OC)cc1)CC2,-14.96
4,CCCOc1ccccc1CN[C@@H]1CCC[C@H]1Cc1cc(C)no1.O=C(O)CC(O)(CC(=O)O)C(=O)O,112
5,Cc1nn(C)c2nc(N(C)CCN(C)C3CCCC3)sc12,-5.269
6,Cc1nnc2n1CC(CNc1ncnc3ccccc13)CC2 (stereo not drawn),-0.4612
7,COCC(=O)N1CCN(Cc2cccnc2)c2ncccc2C1.O=C(O)C(F)(F)F.O=C(O)C(F)(F)F,107.3
8,Cc1nnc2n1CCN(CC(=O)NC(C)c1cccc3ccccc13)C2 (stereo not drawn),-6.251
9,O=C(O)c1ccnc(-c2ccnc(COc3ccc(Cl)cc3)n2)c1,-21.17
10,Cc1ccc(NC2CCN(C(=O)COC3CCCCC3)CC2)nn1,112.2
11,CCc1nc2n(n1)CC(NCc1nc3ccccc3nc1C)CC2 (stereo not drawn),-12.92
12,CCOc1ccc(CNCc2ccc(C(=O)NC)cc2)cc1OCC,-3.882
13,CCC(NC(=O)NC1CCN(S(C)(=O)=O)CC1)c1cccs1 (stereo not drawn),5.409
14,Cc1csc(C2CCCCN2C(=O)c2cnn3ccc(C)nc23)n1 (stereo not drawn),2.073
15,O=S(=O)(Cc1c(F)cccc1Cl)NCCCN1CCCCCC1,1.36
16,Cc1nnc(SCCNC(=O)CC2CCc3ccccc32)s1 (stereo not drawn),-7.078
17,NC(=O)C1CCN(C(=O)CCn2ccc3cc(Br)ccc32)CC1,25.85
18,Cc1ccc(Oc2ncccc2C(=O)N(C)CCCN(C)C)c(C)c1,137.8
19,COC(=O)c1ccc(NC(=O)CCc2ccncc2)c(C)c1,-3.514
20,CC(C)n1[nH]c(=O)c2c1NC(=O)CC2c1ccc2ncccc2c1 (stereo not drawn),8.497
21,CCOc1ccc(C#N)cc1NCC(=O)NC(=O)Nc1ccccc1,91.19
22,O=C(c1ccncc1)N1CCC(Oc2cccc(C(F)(F)F)c2)CC1,-12.2

row,SMILES,Percent Effect [%]
1,Cc1ccc(N2CCCC(c3[nH]ncc3Cc3ccccc3)C2)nn1 (stereo not drawn),26.61
2,CC(C)CC(O)C1CCN(C(=O)c2ccc(C(C)C)[nH]c2=O)CC1 (stereo not drawn),-16.76
3,CCc1nnsc1C(=O)NCC1CN(CC(C)C)CCO1 (stereo not drawn),19.89
4,Cc1ccc(N2CCCC3(CCN(C(=O)NC4CCCC4)C3)C2)nn1 (stereo not drawn),1.477
5,CC(C(=O)NCc1cccc(N2CCCC2=O)c1)S(C)(=O)=O (stereo not drawn),-9.157
6,CNc1cc(C)nc(C2COCCN2Cc2csc(C)n2)n1 (stereo not drawn),118.8
7,Cc1ccc(C)c2c(=O)cc(CN3CC[C@@H](N)[C@H](O)C3)[nH]c12,-6.693
8,COCCN1CCc2c(CNC(=O)c3nccn3C)cncc2C1.Cl.Cl.Cl,-25.03
9,CC(C)N1C[C@@H]2OCC(=O)N(Cc3ccccc3)[C@@H]2C1,4.027
10,COCC1CC2(CCN(C(=O)c3cncc(C)c3)CC2)CO1.O=C(O)C(F)(F)F (stereo not drawn),8.897
11,CCOc1ccc(CN2C(=O)CC(CC)(CC)C2=O)nc1,8.891
12,O=C(NCc1ccccc1CN1CCCCC1)Nc1nncs1,-2.637
13,O=C1CCC2(CCOC2)CN1CCCOc1cccnc1 (stereo not drawn),36.56
14,O=C(O)C(F)(F)F.O=C1CC2(CCCCN2C(=O)Cc2ccccc2)CN1c1cccnc1 (stereo not drawn),-0.631
15,Cc1cc(C)cc(-c2cc(C3CCOC3)c(C#N)c(N)n2)c1 (stereo not drawn),8.915
16,Cn1cccc1C(=O)N1CCC(c2nnc(Cn3ccnc3)n2C)CC1,89.43
17,COCCn1c(=O)n(C)c(=O)c2ccc(C3CCC(CN)CC3)nc21.Cl (stereo not drawn),114.4
18,CN1CCCN(c2nccc(-c3c[nH]nc3-c3ccncc3)n2)CC1,94.49
19,CN(Cc1ccco1)Cc1ccccc1CNC(=O)c1ccncc1,21.51
20,COc1ccc(/C=C/CN2CCC3(C2)CN(C)C(=O)O3)cc1 (stereo not drawn),-32.82
21,CC1(Cc2ccc3c(c2)OCO3)CCCN(S(=O)(=O)N2CCCC2)C1 (stereo not drawn),-20.92
22,FC(F)(F)C1CCCn2c(CNCc3ccco3)nnc21 (stereo not drawn),4.38

row,SMILES,Percent Effect [%]
1,Cc1nc(C2CCN(C(=O)c3cnc(N(C)C)nc3)CC2)c2sccn12,121.8
2,O=C(CC1CC1)N1CCC2(CC1)CN(CCn1cccn1)C(=O)CO2,0.04038
3,COc1c(CNCc2nnc3n2CCCCC3)c(C)nn1C.Cl,-7.415
4,CCN(CCC(=O)OC)S(=O)(=O)c1cnc2c(c1)c(C)nn2C,10.85
5,CC(NC(=O)CN1C=Nc2ccccc2S1(=O)=O)c1ccccc1 (stereo not drawn),1.961
6,O=C(O)C(F)(F)F.O=S(=O)(c1cccc(F)c1)N1CC[C@H]2[C@H]1CCN2c1ncccn1,-6.82
7,N#Cc1ccccc1OCCN1CCN(C(=O)C2CCCC2)CC1,-2.024
8,Cc1ncsc1C(=O)N[C@@H](Cc1ccccc1)C(N)=O,5.528
9,CS(=O)(=O)CCN(Cc1cccc(O)c1)C1CCC(O)CC1 (stereo not drawn),-5.154
10,CN(CCO)Cc1nnc(C2CCN(C(=O)c3cccnc3)CC2)n1C,-5.743
11,CCc1nc(CN2CCCC(N(C)Cc3cnc(C)s3)C2)no1 (stereo not drawn),-6.39
12,O=C(CN1CCOC1=O)N1CCc2nnc(Cc3ccccc3)n2CC1,1.802
13,CN1C[C@@H](F)[C@@H](OCc2nc3ccc(C#N)cc3[nH]2)C1,11.19
14,O=c1[nH]cnc2c1CCN(S(=O)(=O)c1ccc(OC(F)(F)F)cc1)C2,93.77
15,CC(=O)NC[C@]1(O)CCN(C(=O)c2ccc(C)c(F)c2)C[C@H]1O,111.8
16,Cn1ncc(N2CCOC(CCNC(=O)CO)C2)cc1=O (stereo not drawn),110.6
17,CC(C)Oc1cccc(C(O)CNC(=O)NCc2cccs2)c1 (stereo not drawn),-2.917
18,CCOCc1nc(N2CCCC2)sc1C(=O)NCc1ccco1,113.4
19,COCCNC(=O)[C@H]1C[C@@H]2CCN(c3ccncn3)C[C@H]2O1.O=C(O)C(F)(F)F,90.71
20,CCc1ccsc1C(=O)NC(C#N)CC (stereo not drawn),105.4
21,CN(C)c1cccc(C(=O)N2CCCC2c2ncc3c(n2)CCNC3)c1.Cl (stereo not drawn),118.3
22,Cc1cnc(N2CCOC3(COCCN(c4nccs4)C3)C2)nc1 (stereo not drawn),7.245

row,SMILES,Percent Effect [%]
1,CCOc1ccc(C(C)Nc2ncnc3c2CCNC3)cc1OCC (stereo not drawn),-5.441
2,Cc1nn(C)c(C)c1C1CCCN1CCCC#N (stereo not drawn),2.05
3,O=C1CC2(CCN(C(=O)c3ccc4c(c3)CCCO4)C2)C(=O)N1 (stereo not drawn),-2.87
4,Cc1nc(C2CCCN(C(=O)CCCn3cccn3)C2)no1 (stereo not drawn),10.77
5,Cn1nccc1-c1ncc(-c2cc(C(=O)O)n(CC3CC3)c2)cn1,118.9
6,O=C(O)C(F)(F)F.c1csc(CN2CCO[C@H]3[C@H](OCC4CCCC4)CC[C@@H]32)n1,-7.308
7,O=c1c(CN2CCCCCC2)coc(O)c1CN1CCCCCC1,87.67
8,CC(=O)N1CCCC(c2cccc(-n3ccnc3)n2)C1 (stereo not drawn),108.7
9,CC(C)c1nc(CN2CCCCC2)cs1,-7.213
10,COc1cc(C2C3=C(COC3=O)Nc3[nH]nc(C)c32)cc(Br)c1O (stereo not drawn),6.444
11,Fc1ccc(CN2CCC(c3noc(-c4cnccn4)n3)CC2)cc1F,155.5
12,c1ccc(-c2ncn(CCCN3CCOCC3)c2-c2ccncc2)cc1,-9.931
13,O=C(NCC1CCOC1)c1csc(-c2ccc(F)cc2)n1 (stereo not drawn),81.86
14,Cn1cc(CN2C[C@@H]3COC[C@]3(CNC(=O)c3ccsc3)C2)cn1.O=C(O)C(F)(F)F,-12.06
15,c1ccc2oc(CN3CCCC3Cn3cncn3)nc2c1 (stereo not drawn),131.5
16,CN(CCCc1cnn(C)c1)Cc1cc2n(n1)CCNC2,121.7
17,Cc1cc(C)n(CC2CN(CC(=O)Nc3nncs3)CCO2)n1 (stereo not drawn),-6.247
18,CNS(=O)(=O)c1cccc(CNC(=O)c2cnn(C)c2C)c1,-2.681
19,O=C1CC(N(C(=O)c2ccc(-n3cccc3)cc2)C2CC2)C(=O)N1 (stereo not drawn),-5.765
20,Cn1ncc2c(N3CCC(CCO)CC3)nc(C(C)(C)C)nc21,-3.712
21,O=C(NC1CCCCC1)N1C[C@H]2CN(c3cnccn3)C[C@@]2(C(=O)O)C1,-17.1
22,CCCn1ccnc1CNC(=O)C1COc2cc(OC)ccc2C1 (stereo not drawn),-6.706

row,SMILES,Percent Effect [%]
1,CC(C)=CCN1Cc2nnc(C3CCOCC3)n2C(Cc2c[nH]cn2)C1 (stereo not drawn),-4.476
2,CN1CCC(N2CCC(c3ccccc3C(=O)O)C2)CC1 (stereo not drawn),13.56
3,Cc1ccc(-c2cnn(CC(=O)NC(C)C)c2)cc1,96.48
4,Cc1noc(CCNC(=O)c2ccc(Br)c(S(=O)(=O)N(C)C)c2)n1,13.21
5,COc1ccc(F)cc1-n1cnc(CCNC(C)=O)c1,-9.257
6,O=C(c1ncoc1C1CC1)N1CCCN(CCCc2ccccc2)CC1,104.8
7,O=C(C1CCCc2[nH]ncc21)N1CCCC1 (stereo not drawn),-1.484
8,C[S+]([O-])c1nncn1CC(=O)c1ccc(OC(F)F)cc1 (stereo not drawn),-3.882
9,O=C(O)c1nnn(Cc2cccc(C(F)(F)F)c2)c1-c1ccncc1,-2.735
10,Cc1cc(CN2CCCC(NS(C)(=O)=O)C2)ccc1-n1cncn1 (stereo not drawn),11.85
11,CC1N(CC2CC2)C(=O)COC12CCN(C(=O)c1cccs1)CC2 (stereo not drawn),8.45
12,CCC(CC)CN1C[C@@H]2OCCN(Cc3cnn(C)c3)[C@@H]2C1,-7.114
13,CCc1ccccc1CN1CC[C@@H](NC(=O)c2cccnc2)[C@H](O)C1,-11.05
14,O=C(C1CCOCC1)N1CCc2ncnc(-c3ccccc3)c2CC1,-2.988
15,CN(C)CCNC(=O)Cn1cnc2cc(NC(=O)C3CC3)ccc21,109.1
16,Cc1ccc(C(=O)N2CCC3(CCCN(c4ccc(C)nn4)C3)C2)cn1 (stereo not drawn),4.152
17,Cc1cccc(OCc2nnc(SCC3CCCN(C)C3)o2)c1 (stereo not drawn),17.13
18,CCCN1CCc2nc(SCc3ccccc3)[nH]c(=O)c2C1,19.11
19,Nc1ncc(C(=O)N2CCCC(N)CC2)c(-c2ccccc2)n1 (stereo not drawn),-5.532
20,Cc1cc2c(c(-c3cnccn3)c1)OC(CN)C2 (stereo not drawn),-6.126
